MBD2 DNA inh – inhibitors of MBD2 binding to methylated DNA, primary screen, biochemical, TR-FRET, DNA-binding domain, human; MBD2 binding to methylated oligonucleotide; actives 0.31% (n = 370,000); inhibition, % at 4.4 µM; in the data active = inhibition above about 13%
DNMT1 inh – human DNMT1 methyltransferase inhibitors, primary screen, biochemical, molecular beacon, fluorescence, HinP1I cleavage, uHTS. DNA (cytosine-5)-methyltransferase 1 (Homo sapiens), P26358. inhibition (reported as % activation of signal), % at 10 µM. actives 0.83% (n = 360,000). AID 588458, 2011; in the data active = inhibition above about 50%
UHRF1 binding – UHRF1 methylated DNA binding inhibitors, primary screen, counter-screen for MBD2 inhibitor project, biochemical, TR-FRET, human UHRF1, single concentration; AID 687016, 2013; UHRF1 binding to methylated oligo; E3 ubiquitin-protein ligase UHRF1 (Homo sapiens), Q96T88; actives 0.75% (n = 370,000); inhibition, % at 4.4 µM; in the data active = inhibition above about 21%;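 also: UHRF1 SRA domain binding a hemimethylated CpG hairpin DNA probe; 0% = median of test compound wells and 100% = reference inhibitor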
Target sequence (Q96T88 whole entry, looked up, the tested form may be a part): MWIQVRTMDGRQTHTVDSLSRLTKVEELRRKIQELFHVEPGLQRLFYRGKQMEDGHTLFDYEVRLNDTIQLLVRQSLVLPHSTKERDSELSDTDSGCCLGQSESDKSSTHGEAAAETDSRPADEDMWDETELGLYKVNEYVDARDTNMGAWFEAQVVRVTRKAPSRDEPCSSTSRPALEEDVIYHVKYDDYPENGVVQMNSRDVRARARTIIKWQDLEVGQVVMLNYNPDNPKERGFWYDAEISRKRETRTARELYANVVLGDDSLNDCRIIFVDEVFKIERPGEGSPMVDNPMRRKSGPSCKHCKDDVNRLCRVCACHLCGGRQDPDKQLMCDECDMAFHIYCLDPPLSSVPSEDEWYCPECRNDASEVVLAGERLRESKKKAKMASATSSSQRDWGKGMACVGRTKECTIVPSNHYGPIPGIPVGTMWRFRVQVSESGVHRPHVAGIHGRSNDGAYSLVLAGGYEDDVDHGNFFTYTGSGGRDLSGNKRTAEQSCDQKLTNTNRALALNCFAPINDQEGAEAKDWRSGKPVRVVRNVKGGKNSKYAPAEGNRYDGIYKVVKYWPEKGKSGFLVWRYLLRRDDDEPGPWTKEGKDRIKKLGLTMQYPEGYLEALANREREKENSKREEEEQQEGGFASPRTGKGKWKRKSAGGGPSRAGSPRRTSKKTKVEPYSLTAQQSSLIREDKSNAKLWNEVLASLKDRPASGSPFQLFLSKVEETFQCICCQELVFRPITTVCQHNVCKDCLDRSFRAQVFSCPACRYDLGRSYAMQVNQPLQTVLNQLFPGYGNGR
rCAG binder – binders of r(CAG) RNA repeats, primary screen, biochemical, fluorescence; actives 1.3% (n = 370,000); inhibition, % at 3 µM; AID 651821, 2012; r(CAG) RNA repeat, TO-PRO-1 dye displacement fluorescence;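 active = inhibition above the plate cutoff, the mean of all test compounds on that plate plus 3 SD, cut at about 35% in these data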;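 also: 0% = DMSO alone and 100% = 100 µM mitoxantrone as full dye displacement; higher means more dye released from RNA so lower well fluorescence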
LEDGF integ inh – blockers of LEDGF/p75-dependent integrase strand transfer – biochemical, TR-FRET, high throughput, primary screen | HIV-1 integrase (with human LEDGF/p75) | TR-FRET IN-LEDGF/p75 DNA integration, Eu/Cy5 | inhibition, % at 3.7 µM | actives 0.64% (n = 370,000);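 active = inhibition above the screen-wide mean plus 3 SD, cut at about 13% in these data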;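 also: signal is the Cy5 over europium emission ratio at 671 and 618 nm; 0% = plate median of compound wells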
PG9 binder – binders of HIV-1 gp120 antibody PG9, primary screen, biochemical, TR-FRET. AID 624416, 2012. TR-FRET gp120-PG9 antibody binding. HIV-1 gp120 / PG9 antibody interaction. inhibition, % at 6.7 µM. actives 0.43% (n = 360,000); in the data active = inhibition above about 8.5%
rCAG binder conf – small molecules binding CAG repeat RNA – biochemical, fluorescence, confirmation; shares compounds with rCAG binder; r(CAG) RNA repeat, TO-PRO-1 dye displacement fluorescence; inhibition, % at 3 µM; actives 70% (n = 4,300);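 active = inhibition above a per-plate cutoff, the mean inhibition of sample wells plus 3 SD, cut at about 35% in these data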;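 also: loss of TO-PRO-1 fluorescence as compound displaces dye from 1x1 AA loop RNA; 0% = DMSO only wells and 100% = 100 µM mitoxantrone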
DNA CAG counter – displacement of TO-PRO-1 from CAG DNA duplex, counter-screen for rCAG RNA repeat binder project, biochemical, fluorescence, TO-PRO-1 dye, d(CAG) DNA oligo; shares compounds with rCAG binder; d(CAG) DNA oligo TO-PRO-1 dye displacement; inhibition, % at 3 µM; actives 94% (n = 4,300); AID 652068, 2013;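 active = inhibition above its plate's cutoff, the mean test-well inhibition plus 3 SD, cut at about 4.8% in these data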;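 also: 0% = DNA dye mix with DMSO and 100% = 100 µM mitoxantrone; hits displace the dye from DNA and so lower well fluorescence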
UHRF1 DNA bind – UHRF1 methylated DNA binding inhibitors, counter-screen for MBD2 inhibitor project, biochemical, TR-FRET, human UHRF1. shares compounds with MBD2 DNA inh. UHRF1 binding to methylated oligonucleotide. inhibition, % at 4.4 µM. actives 25% (n = 1,000); in the data active = inhibition above about 21%;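 also: UHRF1 SRA domain binding a labeled hemimethylated CpG hairpin DNA; 0% = vehicle only and 100% = reference inhibitor with vehicle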
MBD2 confirm – inhibitors of MBD2 binding to methylated DNA, confirmation, biochemical, TR-FRET, DNA-binding domain, human. shares compounds with MBD2 DNA inh. TR-FRET MBD2-DBD binding to methylated oligonucleotide. inhibition, % at 4.4 µM. actives 26% (n = 1,000)
IN multimer up – HIV-1 IN multimer formation enhancers, counter-screen for LEDGF/p75 integration inhibitor project, biochemical, TR-FRET; shares compounds with LEDGF integ inh; TR-FRET HIV-1 integrase multimerization; activation, % at 7.7 µM; actives 17% (n = 2,000); in the data active = activation above about 8.9%
TRFRET interf – TR-FRET optical interference artefacts, confirmation, artefact control for LEDGF/p75-dependent integration inhibitor project, biochemical, HIV-1 IN multimerization. shares compounds with LEDGF integ inh. TR-FRET optical interference counterscreen. inhibition, % at 7.7 µM. 2,000 tested, under 10 active. AID 1053135, 2014;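 active = inhibition above the mean over all tested compounds plus 3 SD, which no compound reached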;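 also: 0% = integrase with antibodies and DMSO and 100% = antibodies without integrase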
LEDGF integ conf – inhibitors of HIV-1 IN-LEDGF/p75 DNA integration, confirmation, biochemical, TR-FRET | inhibition, % at 3.7 µM | shares compounds with LEDGF integ inh | actives 36% (n = 2,000) | TR-FRET LEDGF/p75-dependent HIV-1 integration | AID 1053136, 2014
Numbers without * were called inactive; . = not tested or not shown. The list is not random: actives were taken first. Their share in the collection is about 3.5%. Rule as the data show it, unless noted: active = inhibition above about 14%; inactive = the rest.

SMILES	MBD2 DNA inh	DNMT1 inh	UHRF1 binding	rCAG binder	LEDGF integ inh	PG9 binder	UHRF1 DNA bind	MBD2 confirm	others
O=C1C=CC2=C3c4cc(O)c(O)cc4CC3(O)COC2=C1O (configuration not stated)	35*	91*	56*	43*	90*	-7	.	.	rCAG binder conf=63*;DNA CAG counter=34*;IN multimer up=68*;TRFRET interf=-342;LEDGF integ conf=93*
Oc1ccc(C=Nc2cccc3ccccc23)c(O)c1	-7	-65	-12	16	12	-6	.	.
COC(=O)COc1ccc(C2Nc3c(Cl)ccc(C(=O)O)c3C3C=CCC32)cc1 (configuration not stated)	18*	11	46*	76*	66*	-9	12	4	rCAG binder conf=49*;DNA CAG counter=17*;IN multimer up=-1;TRFRET interf=5;LEDGF integ conf=21*
CNc1ccc(Br)cc(C(=O)/C=C/c2cccc(OC)c2OC)c1=O	-6	23	1	35*	16*	-5	.	.	rCAG binder conf=28;DNA CAG counter=11*;IN multimer up=2;TRFRET interf=-11;LEDGF integ conf=27*
CC(=O)N1c2ccc(S(=O)(=O)N3CCCC3C(=O)NCc3ccc(Cl)cc3)cc2CC1C (configuration not stated)	1	0	-1	-4	0	-1	.	.
CC(=O)Nc1cc(-c2cccc(NS(C)(=O)=O)c2)cn2c(-c3cccc(C(F)(F)F)c3)cnc12	-3	-6	-2	10	1	-2	.	.
O=C(O)c1cccc(-n2cccc2/C=C2/NC(=O)N(c3ccc(Cl)cc3)C2=O)c1	101*	87*	103*	72*	83*	-2	.	.	rCAG binder conf=69*;DNA CAG counter=30*;IN multimer up=36*;TRFRET interf=-129;LEDGF integ conf=81*
Cc1nc(C)c(-c2csc(Nc3ccc(N)cc3)n2)s1	0	-21	-5	15	-1	-18	.	.
COc1cc2cc3c(N)c(C(=O)Nc4sc(C)c(C)c4C#N)sc3nc2cc1OC	-5	-7	3	53*	15*	-2	.	.	rCAG binder conf=61*;DNA CAG counter=31*;IN multimer up=27*;TRFRET interf=-94;LEDGF integ conf=46*
Cc1ccc(N2C(=O)N(CC(=O)Nc3cc(Cl)ccc3C)C(=O)C2C)cc1 (configuration not stated)	5	-1	6	-6	-4	0	.	.
C/C(=N\NC(=O)c1cc(O)ccc1O)c1cccc(NC(=O)c2ccc(Cl)cc2)c1	-1	-13	14	37*	41*	-5	.	.	rCAG binder conf=25;DNA CAG counter=8.3*;IN multimer up=19*;TRFRET interf=-97;LEDGF integ conf=16*
Cc1ccc(S(=O)(=O)C2CCN(c3nc(-c4cccs4)nc4ccccc34)CC2)cc1	2	.	-2	.	0	.	.	.
O=C(Nc1ccc2c(c1)C(=O)NC2=O)c1ccc(Cl)s1	3	3	3	-1	-2	-3	.	.
Nc1nc(N)c(C=Nc2ccc(Br)cc2)c(Nc2ccc(Br)cc2)n1	-3	-20	-2	20	0	-3	.	.
O=C(Nc1nc2c(Cl)cccc2s1)c1ccc([N+](=O)[O-])o1	-3	3	2	-2	-6	-2	.	.
O=c1c2cc3cccnc3nc2ncn1Cc1cccs1	1	.	-2	3	-5	.	.	.
Cc1cccc(Cn2cc(SCC(=O)Nc3nccs3)c3ccccc32)c1	30*	-1	1	2	2	-34	5	1
Cc1ccc(N2C(=O)/C(=C/c3ccco3)SC2=S)cc1	2	-2	11	44*	19*	-2	.	.	rCAG binder conf=10;DNA CAG counter=5.7*;IN multimer up=0;TRFRET interf=0;LEDGF integ conf=11
COc1cccc2sc(NN)nc12	-2	-1	2	25	-5	-1	.	.
COC(=O)c1ccc(C)c(NC(=O)CSc2sc3c(O)cc(=O)[nH]c3c2C#N)c1	14*	27	51*	61*	14*	0	22*	9	rCAG binder conf=45*;DNA CAG counter=20*;IN multimer up=20*;TRFRET interf=-98;LEDGF integ conf=36*
COc1ccc(NC(=O)CSc2sc3c(O)cc(=O)[nH]c3c2C#N)c(OC)c1	30*	24	56*	63*	16*	1	22*	12	rCAG binder conf=27;DNA CAG counter=13*;IN multimer up=21*;TRFRET interf=-106;LEDGF integ conf=34*
CN(C)c1ccc2nc3ccc(=O)cc-3sc2c1	12	22	55*	35*	73*	-452	.	.	rCAG binder conf=31;DNA CAG counter=12*;IN multimer up=85*;TRFRET interf=-303;LEDGF integ conf=82*
COc1ccc(N2CCCN(CC(=O)Nc3ccc(Cl)cc3)CC2)cc1	-5	.	-1	1	-1	.	.	.
CC(=O)OCCCNc1cc(SCc2ccco2)c2nonc2c1[N+](=O)[O-]	14*	2	59*	60*	66*	-1	4	-7	rCAG binder conf=22;DNA CAG counter=9.8*;IN multimer up=5;TRFRET interf=-26;LEDGF integ conf=24*
O=S(=O)(O)c1cc(Cl)cc(N=Nc2ccc(O)cc2O)c1O	0	68*	19	91*	72*	-17	.	.	rCAG binder conf=67*;DNA CAG counter=31*;IN multimer up=14*;TRFRET interf=-70;LEDGF integ conf=31*

Assay outcomes as filed in PubChem BioAssay.
